An excerpt weighted towards active compounds, which were near 10% of everything screened.
3T3 cytotox: Cytotoxic Profiling in NIH 3T3 Cell Line of Diverse Libraries Using Quantitative High-Throughput Screening; NIH 3T3 viability, CellTiter-Glo ATP luminescence, 48-72 h; actives 4.3% (n = 94,000); Potency, µM (titrated, usually from 96.7 µM), for the others: at the top dose activity change, negative = cytotoxicity, hits mostly inhibitors; AID 1345082, 2018; further: on the % scale 0 is the no-effect control and ±100 the full control effect; nearly all actives have a fitted effect of over 55% in size
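Cytotoxicity is measured as loss of cellular ATP: NIH 3T3 cells (400/well) are exposed to compound for 48 or 72 hr at 37 °C, then CellTiter-Glo luminescence is imaged after 10 min at room temperature.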
HEK293 tox: Cytotoxic Profiling in HEK 293 Cell Line of Diverse Libraries Using Quantitative High-Throughput Screening; Potency, µM (doses to about 115 µM), for inactives: top-dose activity change, negative = cytotoxicity, actives largely listed as inhibitors; HEK 293 viability, ATP luminescence (CellTiter-Glo), 48-72 h; actives 6.6% (n = 94,000); further: on the % scale 0 is the no-effect control and ±100 the full control effect; nearly all actives have a fitted effect of over 60% in size
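CellTiter-Glo luminescence (cellular ATP) was read after 48 or 72 hr of compound exposure at 37 degree Celsius. Cells were HEK 293 plated at 250 cells/well.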
GPT2 inhibitor: Primary qHTS assay for inhibitors of Glutamate pyruvate transaminase 2 (GPT2) | Recombinant GPT2, coupled pyruvate oxidase/HRP Amplex Red fluorescence | actives 0.25% (n = 100,000) | AID 1671188, 2021 | Potency, µM (titrated, usually from 57.7 µM), without a hit: at the top dose activity change, negative = inhibition, most hits filed as inhibitors; further: on the % scale 0 is the no-effect control and ±100 the full control effect; nearly all actives have a fitted effect of over 60% in size
Target sequence (Q8TD30 whole entry, looked up): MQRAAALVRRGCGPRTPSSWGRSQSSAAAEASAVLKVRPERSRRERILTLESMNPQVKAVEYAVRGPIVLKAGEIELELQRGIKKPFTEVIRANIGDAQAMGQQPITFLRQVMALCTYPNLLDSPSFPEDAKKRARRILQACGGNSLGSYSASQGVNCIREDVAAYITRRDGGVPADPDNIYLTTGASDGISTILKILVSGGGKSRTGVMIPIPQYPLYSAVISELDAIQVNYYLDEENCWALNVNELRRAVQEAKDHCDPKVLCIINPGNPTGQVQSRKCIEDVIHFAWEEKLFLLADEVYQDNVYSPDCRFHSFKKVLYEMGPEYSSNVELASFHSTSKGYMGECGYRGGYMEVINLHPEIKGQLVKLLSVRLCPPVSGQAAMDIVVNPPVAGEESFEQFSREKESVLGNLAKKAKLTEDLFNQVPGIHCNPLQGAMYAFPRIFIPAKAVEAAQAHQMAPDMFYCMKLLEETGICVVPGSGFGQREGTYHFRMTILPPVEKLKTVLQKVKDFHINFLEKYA
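Fluorescence of coupled pyruvate oxidase/HRP/Amplex Red system (50uM Amplex, 30 min, dark) reports pyruvate formed by GPT2. Enzyme reaction: 10ng/uL GPT2, 2mM L-alanine, 250uM a-KG, 30 min room temperature, pH 7.5; 50uM AOA control.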
FLuc inh: Firefly luciferase inhibition profiling of diverse chemical library using quantitative high-throughput screening; Luciferin 4-monooxygenase (Photinus pyralis), P08659; purified P. pyralis luciferase, luminescence, biochemical; Potency, µM (top dose mostly 115 µM), usual class: inhibitors; actives 2.5% (n = 76,000); further: on the % scale 0 is the no-effect control and ±100 the full control effect; nearly all actives have a fitted effect of over 65% in size
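Cell-free enzyme assay, 10nM P. pyralis luciferase, luciferin and ATP each at 10uM. Inhibition profiled over a 6-point titration, read as luminescence.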
hNpr1 antagonist: Natriuretic polypeptide receptor (hNpr1) antagonism - Primary qHTS | Atrial natriuretic peptide receptor 1 (Homo sapiens), P16066 | HEK293 hNpr1 GloSensor cGMP, ANP-stimulated luminescence | Potency, µM (top dose mostly 46.3 µM), inactives show top-dose activity change, negative = inhibition, hits mostly inhibitors | actives 1.6% (n = 76,000) | AID 1347048, 2019; calls by dose curve; further: on the % scale 0 is the no-effect control and ±100 the full control effect; nearly all actives have a fitted effect of over 60% in size
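HEK293 cells stably expressing human Npr1 and cGMP GloSensor pGS-40F, loaded 2 h with 2% GloSensor reagent, given compound 30 min at room temperature. Luminescence read before and 20 min after 0.1 nM hNppA.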
Npr1 antag conf: Natriuretic polypeptide receptor (hNpr1) antagonism - Confirmation; AID 1347044, 2019; Potency, µM (titrated, usually from 57.6 µM), inactives show top-dose activity change, negative = inhibition, usual class: inhibitors; actives 76% (n = 1,400); HEK293 hNpr1 cGMP GloSensor luminescence, ANP-stimulated; shares compounds with hNpr1 antagonist; calls by dose curve; further: nearly all actives have a fitted effect of over 70% in size
NPR2 antag: Natriuretic polypeptide receptor (hNpr2) antagonism - Subtype selectivity assay; shares compounds with hNpr1 antagonist; HEK293 hNpr2 GloSensor cGMP luminescence, CNP-stimulated; Potency, µM (series often up to 57.6 µM), without a hit: top-dose activity change, negative = inhibition, actives largely listed as inhibitors; actives 67% (n = 1,400); calls by dose curve; further: nearly all actives have a fitted effect of over 70% in size
FLuc inh counter: Natriuretic polypeptide receptor (hNpr1) antagonism - Confirmation firefly luciferase (FLuc) inhibition counterscreen; shares compounds with hNpr1 antagonist; purified FLuc enzyme, luminescence, Km substrate; Potency, µM (series often up to 57.6 µM), without a hit: at the top dose activity change, negative = inhibition, actives largely listed as inhibitors; actives 0.7% (n = 1,400); AID 1347047, 2019; further: 0% is about no effect
GloSensor cGMP: Natriuretic polypeptide receptor (hNpr1) antagonism - Counterscreen GloSensor control cell line; shares compounds with hNpr1 antagonist; AID 1347051, 2019; actives 69% (n = 1,400); HEK293 GloSensor cGMP, SNP-stimulated, luminescence; Potency, µM (highest dose often 57.6 µM), inactives show at the highest dose activity change, negative = inhibition, usual class: inhibitors; calls by dose curve; further: on the % scale 0 is the no-effect control and ±100 the full control effect; nearly all actives have a fitted effect of over 70% in size
Numbers without * were called inactive; i = inactive; u = inconclusive; x = not tested or not shown; [ ] = dose if it differs, or a comment. Unless noted, the call rests on the fitted dose curve; in most records, active means well fitted curve in the direction sought with a large enough effect; inconclusive means small, poorly fitted or top-dose-only effect, or another doubt; inactive means no such curve, though single readings can be large; an effect the other way counts as inactive or inconclusive. Potency means the concentration at half of the fitted maximal effect.

SMILES	3T3 cytotox	HEK293 tox	GPT2 inhibitor	FLuc inh	hNpr1 antagonist	Npr1 antag conf	NPR2 antag	FLuc inh counter	GloSensor cGMP
Cc1nn(C)c2nc(N3CCC(C#N)(c4ccccc4)CC3)sc12	u	28µM*	1%[11.5 µM]	i	16µM*	22µM*	24µM*	0%	22µM*
CCNC(=O)N1CCOc2ccc(CCC(=O)Nc3ccc(C)cc3)cc2C1	u	u	1%	i	11µM*	15µM*	19µM*	-15%	12µM*
COc1ccc(C(=O)N2CCC(n3cc(-c4nc(-c5ccccc5)no4)nn3)CC2)cc1	u	u	i	i	u	22µM*	24µM*	-16%	22µM*
CC(C)CNC(=O)N1CC(Oc2ccc(-c3noc(C4CCOCC4)n3)cc2)C1	u	u	i	i	14µM*	4.8µM*	5.4µM*	-17%	4.3µM*
Cc1ccccc1C(=O)N1CCC(Cc2nc(-c3ccccc3)no2)CC1	u	u	4%	i	8.9µM*	11µM*	17µM*	-3%	11µM*
CN(C)c1cccc(NC(=O)Cc2c[nH]c3ncc(-c4cccnc4)cc23)c1	u	u	4%[88.5 µM]	i	-25%[70.6 µM]	x	x	x	x
O=C(c1ccc(F)c(F)c1)N1CCC(n2cc(-c3nc(-c4ccccc4)no3)nn2)CC1	u	u	3%	i	11µM*	24µM*	24µM*	-22%	22µM*
O=C(NC1CCN(c2cnn(Cc3ccccc3)c(=O)c2)CC1)C1CCCCC1	-16%	u	-8%	i	0%	x	x	x	x
O=C(Cc1ccccc1)NCCC1CCN(C(=O)Nc2cc(F)ccc2F)CC1	-5%	0%	-4%	i	-1%	x	x	x	x
O=c1cc(N2CCOCC2)oc2c(-c3ccccc3O)nccc12	u	-23%[172 µM]	-1%[88.5 µM]	i	0%[70.6 µM]	x	x	x	x
O=C1NC2(CCN(C(=O)c3cccnc3)CC2)COc2ccccc21	1%[138 µM]	i	i	i	19%[70.6 µM]	x	x	x	x
Cn1c(=O)n(-c2ccc(C(C)(C)C#N)cc2)c2c3cc(C#Cc4cccnc4)ccc3ncc21	x	x	5%[27.3 µM]	x	x	x	x	x	x
